Assay results taken from PubChem BioAssay AID1159580 (chemical genetic matrix, 2015).
Values joined by “and” are separate entries in the source; they are usually repeats but may differ in a detail not shown here. Equal entries are not always repeated. Screen size: about 5,500 compounds; about 2,000 (36%) were called active. Roughly 18% stayed inconclusive and do not appear here. Cut-off read from the data, not from the text of the source: active = normalized growth mostly below about 0.91 (no sharp cut-off); inconclusive = no clear call, values can overlap the other calls; inactive = mostly above about 0.92. The list shows a part of the results.

Assay: chemical genetic growth profiling, strain panel (AID 1159580);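 note: tested at 20 µM; growth read once vehicle control cultures reached saturation at 30 °C; 1 = growth at the plate median or of vehicle wells; lower values mean less growth of the strain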
Conditions: S. cerevisiae deletion strains, growth OD

Measured: normalized growth

COc1ccc2c(c1)OCC(Cc1ccc(OC)c(OC(C)=O)c1)C2=O (configuration not stated)
inactive: locus YAL013W, strain DEP1, active compounds read low 0.979 | locus YAL021C, strain ccr4, active compounds read low 0.974 | locus YAL026C, strain drs2, active compounds read low 0.967 | locus YAL030W, strain snc1, active compounds read low 0.973 | locus YBL061C, strain skt5, active compounds read low 0.967 | locus YBR009C, strain hhf1, active compounds read low 0.983 | locus YBR021W, strain FUR4, active compounds read low 0.883 | locus YBR023C, strain chs3, active compounds read low 0.965 | locus YBR171W, strain sec66, active compounds read low 0.962 | locus YBR229C, strain ROT2, active compounds read low 0.996 | locus YBR231C, strain swc5, active compounds read low 0.969 | locus YBR279W, strain paf1, active compounds read low 0.973 | locus YCL011C, strain gbp2, active compounds read low 0.985 | locus YCL016C, strain dcc1, active compounds read low 0.985 | locus YCL029C, strain bik1, active compounds read low 1.01 | locus YCL061C, strain MRC1, active compounds read low 0.976 | locus YCL069W, strain vba3, active compounds read low 0.982 | locus YCR088W, strain abp1, active compounds read low 0.984 | locus YDL005C, strain med2, active compounds read low 0.963 | locus YDL035C, strain GPR1, active compounds read low 0.99 | locus YDL040C, strain nat1, active compounds read low 0.96 | locus YDL074C, strain BRE1, active compounds read low 1.01 | locus YDL101C, strain DUN1, active compounds read low 0.988 | locus YDL134C, strain PPH21, active compounds read low 0.952 | locus YDL185W, strain tfp1, active compounds read low 1.02 | locus YDL192W, strain arf1, active compounds read low 1 | locus YDR001C, strain nth1, active compounds read low 0.982 | locus YDR069C, strain doa4, active compounds read low 0.958 | locus YDR101C, strain arx1, active compounds read low 0.996 | locus YDR137W, strain rgp1, active compounds read low 0.959 | locus YDR150W, strain NUM1, active compounds read low 0.982 | locus YDR159W, strain sac3, active compounds read low 0.975 | locus YDR162C, strain NBP2, active compounds read low 0.957 | locus YDR195W, strain ref2 1.04 | locus YDR297W, strain sur2, active compounds read low 0.978 | locus YDR318W, strain mcm21, active compounds read low 0.992 | locus YDR334W, strain swr1, active compounds read low 0.973 | locus YDR335W, strain msn5, active compounds read low 0.984 | locus YDR388W, active compounds read low 0.998 | locus YDR392W, strain spt3, active compounds read low 0.781 | locus YDR502C, strain sam2, active compounds read low 0.992 | locus YEL003W, strain gim4, active compounds read low 0.992 | locus YEL037C, strain rad23, active compounds read low 0.978 | locus YEL061C, strain CIN8 (second series), active compounds read low 0.984 | locus YEL061C, strain CIN8, active compounds read low 0.993 | locus YER015W, strain faa2, active compounds read low 0.98 | locus YER016W, strain bim1, active compounds read low 0.977 | locus YER110C, active compounds read low 1.02 | locus YER111C, strain swi4, active compounds read low 0.972 | locus YER155C, strain BEM2 (second series), active compounds read low 0.952 | locus YER155C, strain BEM2, active compounds read low 0.981 | locus YER167W, strain BCK2, active compounds read low 0.993 | locus YFR010W, strain ubp6, active compounds read low 0.969 | locus YGL078C, strain dbp3, active compounds read low 1 | locus YGL086W, strain mad1, active compounds read low 1.01 | locus YGL167C, strain pmr1, active compounds read low 0.957 | locus YGL173C, strain kem1, active compounds read low 0.954 | locus YGL227W, strain vid30, active compounds read low 0.979 | locus YGL240W, strain doc1, active compounds read low 0.99 | locus YGL248W, strain PDE1, active compounds read low 0.99 | locus YGL253W, strain hxk2, active compounds read low 0.93 | locus YGR078C, strain PAC10, active compounds read low 0.977 | locus YGR135W, strain pre9, active compounds read low 1 | locus YGR252W, strain gcn5, active compounds read low 1.01 | locus YHR013C, strain ard1, active compounds read low 0.95 | locus YHR027C, strain rpn1, active compounds read low 0.995 | locus YHR030C, strain SLT2, active compounds read low 1 and 1.05 | locus YHR079C, strain IRE1 (second series), active compounds read low 0.987 | locus YHR079C, strain IRE1, active compounds read low 1.01 | locus YHR094C, strain hxt1, active compounds read low 0.992 | locus YHR129C, strain ARP1, active compounds read low 0.998 | locus YHR142W, strain chs7, active compounds read low 0.965 | locus YHR200W, strain rpn10, active compounds read low 1.01 | locus YIL066C, strain RNR3, active compounds read low 0.982 | locus YIL073C, strain SPO22, active compounds read low 0.996 | locus YIL125W, strain kgd1, active compounds read low 1 | locus YIR030C, strain dcg1, active compounds read low 0.987 | locus YJL092W, strain hpr5, active compounds read low 0.98 | locus YJL095W, strain BCK1 (second series), active compounds read low 0.973 | locus YJL095W, strain BCK1, active compounds read low 0.991 and 1.05 | locus YJL115W, strain asf1, active compounds read low 0.983 | locus YJL129C, strain trk1, active compounds read low 0.945 | locus YJL134W, strain LCB3, active compounds read low 1 | locus YJL154C, strain vps35, active compounds read low 0.98 | locus YJL164C, strain tpk1, active compounds read low 0.97 | locus YJL166W, strain qcr8, active compounds read low 0.961 | locus YJL168C, strain set2, active compounds read low 0.99 | locus YJL187C, strain SWE1 (second series), active compounds read low 0.991 | locus YJL187C, strain SWE1, active compounds read low 0.978 | locus YJR043C, strain POL32, active compounds read low 1.01 | locus YJR066W, strain TOR1, active compounds read low 1 | locus YJR075W, strain HOC1, active compounds read low 0.983 | locus YKL009W, strain mrt4, active compounds read low 0.993 | locus YKL068W, active compounds read low 0.984 | locus YKL085W, strain MDH1 (second series), active compounds read low 0.982 | locus YKL085W, strain MDH1, active compounds read low 0.982 | locus YKL160W, strain elf1, active compounds read low 0.98 | locus YKL190W, strain CNB1, active compounds read low 0.974 | locus YKR001C, strain vps1, active compounds read low 1.01 | locus YKR026C, strain gcn3, active compounds read low 0.971 | locus YKR091W, strain srl3, active compounds read low 0.974 | locus YLL001W, strain dnm1, active compounds read low 0.979 | locus YLL026W, active compounds read low 0.976 | locus YLL041C, strain sdh2, active compounds read low 0.987 | locus YLR027C, strain aat2, active compounds read low 0.97 | locus YLR039C, strain RIC1, active compounds read low 1.04 | locus YLR058C, strain SHM2, active compounds read low 0.995 | locus YLR102C, strain apc9, active compounds read low 1 | locus YLR113W, strain HOG1, active compounds read low 0.95 | locus YLR221C, strain rsa3, active compounds read low 0.943 | locus YLR258W, strain gsy2, active compounds read low 0.963 | locus YLR262C, strain YPT6 (second series), active compounds read low 0.965 | locus YLR262C, strain YPT6, active compounds read low 1 | locus YLR268W, strain sec22, active compounds read low 0.992 | locus YLR320W, strain mms22, active compounds read low 0.933 | locus YLR330W, strain CHS5, active compounds read low 0.997 | locus YLR342W, strain FKS1 (second series), active compounds read low 0.993 | locus YLR342W, strain FKS1, active compounds read low 0.948 | locus YLR357W, strain rsc2, active compounds read low 0.974 | locus YLR370C, strain arc18, active compounds read low 0.981 | locus YLR371W, strain rom2, active compounds read low 1.01 | locus YLR384C, strain iki3, active compounds read low 0.975 | locus YLR418C, strain cdc73, active compounds read low 0.995 | locus YML016C, strain PPZ1, active compounds read low 1 | locus YML032C, strain rad52, active compounds read low 1 | locus YML120C, strain ndi1, active compounds read low 0.982 | locus YML124C, strain tub3, active compounds read low 0.995 | locus YMR058W, strain fet3, active compounds read low 0.965 | locus YMR078C, strain ctf18, active compounds read low 1 | locus YMR125W, strain sto1, active compounds read low 0.985 | locus YMR129W, active compounds read low 0.975 | locus YMR205C, strain PFK2, active compounds read low 0.946 | locus YMR223W, strain ubp8, active compounds read low 1 | locus YMR231W, strain pep5, active compounds read low 0.946 | locus YMR263W, strain SAP30, active compounds read low 0.996 | locus YMR307W, strain GAS1, active compounds read low 0.92 | locus YNL067W, strain RPL9B, active compounds read low 0.981 | locus YNL071W, strain lat1, active compounds read low 0.949 | locus YNL153C, strain GIM3, active compounds read low 0.988 | locus YNL183C, strain NPR1, active compounds read low 0.99 | locus YNL209W, strain ssb2, active compounds read low 0.996 | locus YNL233W, strain BNI4, active compounds read low 0.991 | locus YNL248C, strain rpa49, active compounds read low 0.963 | locus YNL250W, strain rad50, active compounds read low 1.01 | locus YNL271C, strain bni1, active compounds read low 0.989 | locus YNL298W, strain CLA4, active compounds read low 1 | locus YNL307C, strain MCK1, active compounds read low 1 | locus YNL322C, strain KRE1 (second series), active compounds read low 0.979 | locus YNR049C, strain mso1, active compounds read low 0.97 | locus YNR052C, strain pop2, active compounds read low 0.996 | locus YOL012C, strain htz1 1.12 | locus YOL147C, strain pex11, active compounds read low 0.988 | locus YOR001W, strain rrp6, active compounds read low 0.956 | locus YOR061W, strain CKA2, active compounds read low 0.995 | locus YOR069W, strain VPS5, active compounds read low 1 | locus YOR070C, strain gyp1, active compounds read low 1 | locus YOR080W, strain dia2, active compounds read low 0.978 | locus YOR083W, strain WHI5, active compounds read low 0.971 | locus YOR106W, strain vam3, active compounds read low 0.963 | locus YOR136W, strain idh2, active compounds read low 1 | locus YOR144C, strain elg1, active compounds read low 0.996 | locus YOR184W, strain ser1, active compounds read low 0.969 | locus YOR231W, strain MKK1, active compounds read low 1.01 | locus YOR265W, strain rbl2, active compounds read low 0.975 | locus YOR270C, strain vph1, active compounds read low 0.88 | locus YOR290C, strain snf2, active compounds read low 0.974 | locus YOR316C, strain cot1, active compounds read low 1.01 | locus YPL051W, strain arl3, active compounds read low 1 | locus YPL078C, strain atp4, active compounds read low 0.972 | locus YPL106C, strain sse1, active compounds read low 0.982 | locus YPL240C, strain hsp82, active compounds read low 0.971 | locus YPL256C, strain CLN2, active compounds read low 1.04 | locus YPR119W, strain clb2, active compounds read low 0.995 | locus YPR141C, strain kar3, active compounds read low 1.01 | locus YPR163C, strain tif3, active compounds read low 1.01 | locus YPR167C, strain met16, active compounds read low 0.994 | strain wtn01, active compounds read low 1.01
